Consider 13 compounds from PubChem BioAssay AID602143 (Vanderbilt Specialized Chemistry Center, 2011).

Values joined by “and” are separate entries in the source; they are usually repeats but may differ in a detail not shown here. Identical values can stand only once. Values without a mark were called inactive. Active and inactive are the calls of the source. No stated cut-off is given here; in the data, active means remaining activity below about 50%; inactive means the rest.

For the test, the target named is Phospholipase D2 (Homo sapiens) (UniProt O14939). Put plainly: cellular phospholipase D2 activity inhibition – cell-based, HEK293, single concentration (AID 602143).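 Further: tested at 200 nM.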 The following applies: HEK293 cellular PLD2 activity, percent of control; active compounds read low.
Sequence of Phospholipase D2 (Homo sapiens) (O14939 whole entry, looked up): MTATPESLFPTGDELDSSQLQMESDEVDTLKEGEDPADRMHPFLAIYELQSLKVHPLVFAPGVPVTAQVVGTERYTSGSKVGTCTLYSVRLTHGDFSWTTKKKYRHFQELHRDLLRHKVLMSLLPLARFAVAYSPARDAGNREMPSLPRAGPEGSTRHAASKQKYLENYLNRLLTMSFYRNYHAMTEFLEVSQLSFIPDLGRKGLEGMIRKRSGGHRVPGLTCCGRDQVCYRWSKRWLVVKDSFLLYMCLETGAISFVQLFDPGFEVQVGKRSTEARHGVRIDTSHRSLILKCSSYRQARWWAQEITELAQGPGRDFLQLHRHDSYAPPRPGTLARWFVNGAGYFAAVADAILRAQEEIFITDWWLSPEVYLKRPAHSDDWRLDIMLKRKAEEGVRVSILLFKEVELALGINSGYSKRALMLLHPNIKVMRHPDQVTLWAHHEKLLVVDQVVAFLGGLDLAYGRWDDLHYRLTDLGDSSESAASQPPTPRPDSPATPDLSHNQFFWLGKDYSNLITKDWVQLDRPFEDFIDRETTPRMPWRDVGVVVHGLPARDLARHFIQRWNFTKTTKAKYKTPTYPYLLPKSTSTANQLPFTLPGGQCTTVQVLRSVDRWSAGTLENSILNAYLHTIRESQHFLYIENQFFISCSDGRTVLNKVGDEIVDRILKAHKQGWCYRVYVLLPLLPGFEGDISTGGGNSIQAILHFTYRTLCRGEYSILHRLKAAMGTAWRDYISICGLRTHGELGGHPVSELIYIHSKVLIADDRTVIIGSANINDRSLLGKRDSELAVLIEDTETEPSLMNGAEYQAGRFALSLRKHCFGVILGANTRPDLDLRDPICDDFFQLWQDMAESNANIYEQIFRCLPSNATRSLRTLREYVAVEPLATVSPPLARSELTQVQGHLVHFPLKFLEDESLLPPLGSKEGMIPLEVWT
Sequence of Phospholipase D2 (Homo sapiens) (O14939 whole entry, looked up): as above
What is called remaining activity is the signal under treatment as a percentage of the control signal. With `O=C(NCCN1CCC2(C=Cc3ccccc32)CC1)c1ccc2ccccc2c1`, the remaining activity was 119%.

For the compound `Cc1ccc(C(=O)NCCN2CCC(n3c(=O)[nH]c4cc(Br)ccc43)CC2)cc1`, the remaining activity is 21.8% (active).

Regarding `Nc1ccc(C(=O)NCCN2CCC(n3c(=O)[nH]c4ccccc43)CC2)cc1OC(F)(F)F`, the remaining activity was 76.5%.

For `O=C(CCc1ccccc1)NCCN1CCC(n2c(=O)[nH]c3ccccc32)CC1`, the remaining activity is 80.7%.

Take `O=C(NCCN1CCC(n2c(=O)[nH]c3ccccc32)CC1)N1c2ccccc2C=Cc2ccccc21`: the remaining activity was 66.5%.

Consider `C[C@@H](NC(=O)NCCN1CCC(n2c(=O)[nH]c3ccccc32)CC1)c1ccccc1`, for which the remaining activity was 107% and 123%.

Consider `C[C@@H](CN1CCC(n2c(=O)[nH]c3ccccc32)CC1)NC(=O)c1cc2ccccc2[nH]1`, for which the remaining activity is 0.434% (active).

`O=C(NCCN1CC=C(n2c(=O)[nH]c3ccccc32)CC1)C1CC1c1ccccc1` (stereo not drawn): the remaining activity is 28.2% (active).

With `O=C1c2ccccc2C(=O)N1CCCN1CCC(n2c(=O)[nH]c3ccccc32)CC1`, the remaining activity was 97.3%.

In the case of `C[C@@H](CN1CCC(n2nnc3cc(C(F)(F)F)ccc32)CC1)NC(=O)c1cnc2ccccc2c1`, the remaining activity was 86.9%.

In the case of `O=c1[nH]c2ccccc2n1C1CCN(CCNS(=O)(=O)c2ccccc2C(F)(F)F)CC1`, the remaining activity is 98%.

As for `CC(=O)c1cccc(NC(=O)NCCN2CCC(n3c(=O)[nH]c4ccccc43)CC2)c1`, the remaining activity was 118%.

As for `C[C@@H](CN1CCC(n2c(=O)[nH]c3ccccc32)CC1)NC(=O)COc1ccccc1`, the remaining activity was 88.2%.
